Consider 40 molecules from PubChem BioAssay (Tox21).

Molecules are shown by their SMILES. Inconclusive results are not listed. Where a call stands in place of a potency, no number is given. Values without a mark were called inactive. Activity calls are given as the source filed them. Calls come from the whole dose curve; as a rule, active = well fitted cell-killing curve with a large enough effect in the repeat runs; inconclusive = weak or mixed curves, or effect the other way; inactive = flat fitted curve, though single readings scatter.

The nature of this test: qHTS assay to identify small molecule agonists of the androgen receptor (AR) signaling pathway in the presence of an antagonist - cell viability counter screen (AID 1259379). Note: nearly all actives have a fitted effect of over 25% in size. As to conditions: MDA-kb2 viability, CellTiter-Fluor, 16 h; series mostly up to 92.4 µM. An excerpt:
National Center for Advancing Translational Sciences [NCATS]
NIH Chemical Genomics Center [NCGC]
U.S. Environmental Protection Agency [EPA]
National Institutes of Environmental Health Sciences [NIEHS]
National Toxicology Program [NTP]
U.S. Food and Drug Administration [FDA]
Androgen receptor (AR) is an important member of nuclear receptor family. Its signaling plays a critical role in AR-dependent prostate cancer and other androgen related diseases. Considerable attention has been given in the past decades to develop methods to study and screen for the environmental chemicals that have the potential to interfere with metabolic homeostasis, reproduction, developmental and behavioral functions. Therefore AR binding assay for screening against androgen agonists and antagonists can be used to identify potential endocrine disruptors.
MDA-kb2 cells (from ATCC, deposited by Wilson et al.) are human breast carcinoma cells that were stably transfected with a luciferase reporter gene under control of the MMTV promoter that contains response elements for both androgen receptor (AR) and glucocorticoid receptor (GR). This particular screening for measuring luciferase reporter gene activity using MDA-kb2 cells against Tox21 10K library compounds is a confirmation study on agonist mode screening in the presence of AR-antagonist compound (Nilutamide) at 3.0uM final concentration. The cytotoxicity of the compounds was tested in parallel by measuring the cell viability using CellTiter-Fluor assay system (Promega, Madison, WI) in the same wells.
Tox21 Assay Protocol Summary:
MDA-kb2 cells (cells cultured without CO2) were dispensed at 3,000 cells/well in 4uL of culture medium into white wall/solid-bottom 1536-well plates (Corning Life Sciences, Corning, NY) using a Multidrop Combi (Thermo Fisher Scientific Inc., Waltham, MA) dispenser. The assay plates were incubated at 37C and 0% CO2 for 5hr. One uL of 3.0uM (final concentration) Nilutamide or assay buffer was added using two separate tips of Flying Reagent Dispenser (FRD, Aurora Discovery, San Diego, CA). Then 23nL of compounds dissolved in DMSO at 15 concentrations and positive controls were transferred to the assay plates using a Pintool station (Wako, San Diego, CA). The assay plates were incubated at 37C and 0% CO2 for 16 hr. After 15hr incubation at 37C, 1uL/well CellTiter-Fluor reagent (Promega Corporation) was added to each well of the assay plates using FRD. After 1hr incubation at 37C and 0% CO2, the fluorescence signal was measured using a ViewLux plate reader (PerkinElmer, Shelton, CT).
For orientation: In qHTS, concentration-response curves come from the screen itself.
Take `CCCCCCCCCCCCCCCC(=O)NCCO`: the Potency entry was “inactive”. For `Oc1ccccc1Cc1ccccc1O`, the Potency result was “inactive”.

For `NC(=O)NNC(N)=O`, the Potency entry is “inactive”. For `COc1ccc(/C=N/NC(=O)c2ccncc2)cc1OC`, the Potency result is “inactive”. Still for that read-out and setting: as for `CCc1nccnc1C`, the entry is “inactive”.

As to `CC(C)(c1ccc(Oc2ccc3c(c2)C(=O)OC3=O)cc1)c1ccc(Oc2ccc3c(c2)C(=O)OC3=O)cc1`, the Potency result was “inactive”. On the same count and under the same terms, as for `CCCCCCCCCCC`, the entry is “inactive”; as for `Cc1ccccc1N1CCN(CCc2nnc3n2CCCC3)CC1`, “inactive”; as for `CC(=O)N(CC(O)CO)c1c(I)c(C(=O)NCC(O)CO)c(I)c(C(=O)NCC(O)CO)c1I` (stereo not given), “inactive”. Still for that read-out and setting: as for `Nc1ccc(S(=O)(=O)NC(=O)c2ccccc2)cc1`, the entry is “inactive”. With `CCC(O)C(C)(C)C` (stereo not given), the Potency entry was “inactive”. Take `CCOC(=O)CC#N`: the Potency result is “inactive”. On the same count and under the same terms, the same measure for `CCCCCN(CCCOC)C(=O)C(CCC(=O)O)NC(=O)c1ccc(Cl)c(Cl)c1` (stereo not given): “inactive”; for `CC(=O)OCCCc1ccccc1`: “inactive”. The same measure, in the same setting: the same measure for `O=c1cc(O)c(Cl)c[nH]1`: “inactive”; for `Cc1cccc(Nc2ccncc2S(=O)(=O)NC(=O)NC(C)C)c1`: “inactive”; for `CC(=O)c1ccc(OCC(=O)N2CCCCC2)cc1`: “inactive”. Take `CNCc1ccccc1`: the Potency entry is “inactive”.

Turning to `CC(C)CCO`, the Potency result was “inactive”.

For `CCCCCCCCOC(C)=O`, the Potency entry was “inactive”. On the same count and under the same terms, as for `Cc1ccccc1OCC1CO1` (stereo not given), the entry is “inactive”.

As for `O=CO`, the activity change, negative = cytotoxicity is 0.727% [at 8.39 µM]. Take `Nc1ccc(C(=O)OCC(O)CO)cc1` (stereo not given): the Potency entry was “inactive”.

For the molecule `COc1cc2c(Nc3ccc(Br)cc3F)ncnc2cc1OCC1CCN(C)CC1`, the Potency entry was “inactive”. With `O=C(COCCOCCOCC(=O)Nc1c(I)cc(I)c(C(=O)O)c1I)Nc1c(I)cc(I)c(C(=O)O)c1I`, the Potency result is “inactive”. Same read-out and setting: the same measure for `NC(=O)NC(=O)Cc1ccccc1`: “inactive”. The same measure, in the same setting: as for `Cc1c(C(C)C)c(=O)n(-c2ccccc2)n1C`, the entry is “inactive”; as for `CNC(=O)C(c1ccccc1)c1ccccc1`, “inactive”; as for `CCCCCCCC[Si](OCC)(OCC)OCC`, “inactive”. On the same count and under the same terms, the same measure for `O=C(O)c1ccccc1C(=O)OCc1ccccc1`: “inactive”. Consider `CCOc1ccc(NC(=O)OC(C)C)cc1OCC`, for which the Potency result was “inactive”. As to `O=C(O)Cc1cccc(-c2cc(CCCCCCc3ccc(O[C@H]4O[C@H](CO)[C@@H](O)[C@H](O)[C@@H]4O)c(-c4cccc(CC(=O)O)c4)c3)ccc2O[C@H]2O[C@H](CO)[C@@H](O)[C@H](O)[C@@H]2O)c1`, the activity change, negative = cytotoxicity is 1.29% [at 0.35 µM].

On to `C1CCN2C[C@@H]3C[C@@H](CN4CCCC[C@@H]34)[C@H]2C1`, for which the Potency entry is “inactive”. Consider `CC(C)CCC(=O)CCC(C)C`, for which the Potency result is “inactive”.

Turning to `O=S(=O)(O)SSS(=O)(=O)O`, the Potency result was “inactive”.

Regarding `O=CN1CCOCC1`, the Potency entry is “inactive”. Turning to `CCCCCCCCCCCCCCCCI`, the activity change, negative = cytotoxicity was -1.43% [at 19 µM]. As to `CCCCOC(=O)[C@@H](C)Oc1ccc(Oc2ccc(C(F)(F)F)cn2)cc1`, the Potency result is “inactive”. The same measure, in the same setting: the same measure for `O=c1[nH]c(=O)c2ccccc2o1`: “inactive”; for `CCCCC(CC)COC(=O)c1ccccc1` (stereo not given): “inactive”.
